For three compounds, outcome and AC50 results are on record in PubChem BioAssay (EPA / NIEHS).

SMILES strings stand for the structures. Calls of active or inactive are those of the source. Rule for the calls: active = hit-call score of the fitted dose curve at least 0.9, where 1 is the maximum; inactive = score below 0.9.

The nature of test [1]: CEETOX_H295R_PROG: CeeTox H295R High-throughput Steroidogenesis Assay for Progesterone (PROG) (AID 2283442). The settings on record: actives raise or lower the signal. The gist of the method:
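Progesterone read-out: HPLC-MS/MS on MTBE extracts of conditioned medium after 48 h chemical exposure of forskolin-primed (10 uM, 48 h) H295R cells. Gain or loss of signal was fitted relative to DMSO baseline.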

Read-out in test [2]: Tumor necrosis factor receptor superfamily member 6 (Homo sapiens) (UniProt P25445)
Description: LTEA_HepaRG_FAS: Life Technologies and Expression Analysis (LTEA) Assay for Fas cell surface death receptor (FAS) using HepaRG (AID 2283447). As to conditions: mRNA level, 48 h; actives raise or lower the signal. The gist of the method: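 FAS transcript level was measured by TaqMan qRT-PCR against three housekeeping genes after 48 h chemical exposure. Cells were HepaRG, 0.5% DMSO vehicle, with a top concentration of 100 uM and half-log dilutions over eight points, in duplicate.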

Read-out in test [3]: Fatty acid synthase (Homo sapiens) (UniProt P49327)
Put plainly: LTEA_HepaRG_FASN: Life Technologies and Expression Analysis (LTEA) Assay for Fatty Acid Synthase (FASN) using HepaRG (AID 2283448).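 For AC50: differentiated human HepaRG liver cells in serum-free induction medium.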 The settings on record: mRNA level, 48 h; actives raise or lower the signal. The gist of the method:
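HepaRG, 48 h exposure, 8-pt half-log series top 100 uM, 0.5% DMSO vehicle, duplicates. Readout: FASN transcript by Fluidigm qRT-PCR; housekeeping-normalized; bidirectional curve fit vs DMSO baseline.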

Read-out in test [4]: Cyclin D2 (CCND2), CCND2 (gene 894)
Description: LTEA_HepaRG_CCND2: Life Technologies and Expression Analysis (LTEA) Assay for Cyclin D2 (CCND2) using HepaRG (AID 2283449). The settings on record: mRNA level, 48 h; actives raise or lower the signal. The gist of the method: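 CCND2 transcript levels, quantified by qRT-PCR and normalised to three housekeeping genes, were fitted bidirectionally against 0.5% DMSO. HepaRG cultures were dosed 48 h in duplicate with an 8-point half-log series up to 100 uM.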

Read-out in test [5]: Cyclin Dependent Kinase Inhibitor 1A (CDKN1A), CDKN1A (gene 1026)
Put plainly: LTEA_HepaRG_CDKN1A: Life Technologies and Expression Analysis (LTEA) Assay for Cyclin Dependent Kinase Inhibitor 1A (CDKN1A) using HepaRG (AID 2283450). As to conditions: mRNA level, 48 h; actives raise or lower the signal. The gist of the method:
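HepaRG, 48 h dosing, 8-pt half-log series from 100 uM top, 0.5% DMSO vehicle, duplicates. Readout: TaqMan qRT-PCR of CDKN1A transcript, housekeeping-normalized (ACTB, GAPDH, POLR2A). Up/down curve fit relative to DMSO.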

Read-out in test [6]: Cyclin D1 (CCND1), CCND1 (gene 595)
Description: LTEA_HepaRG_CCND1: Life Technologies and Expression Analysis (LTEA) Assay for Cyclin D1 (CCND1) using HepaRG (AID 2283451).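 For AC50: differentiated human HepaRG liver cells in serum-free induction medium.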 The settings on record: mRNA level, 48 h; actives raise or lower the signal. The gist of the method: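 qRT-PCR (Fluidigm 96.96 array) read-out of transcript level, housekeeping-normalized (ACTB/GAPDH/POLR2A). HepaRG cells, 48 h chemical exposure, 8-point half-log series from 100 uM, 0.5% DMSO vehicle; gain or loss relative to DMSO baseline.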

Read-out in test [7]: catalase (CAT), CAT (gene 847)
Description: LTEA_HepaRG_CAT: Life Technologies and Expression Analysis (LTEA) Assay for catalase (CAT) using HepaRG (AID 2283452). As to conditions: mRNA level, 48 h; actives raise or lower the signal. The method in brief:
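Expression of CAT was quantified by TaqMan qRT-PCR with ACTB/GAPDH/POLR2A normalization after 48 h chemical exposure of HepaRG. Eight-point half-log series, top 100 uM, in 0.5% DMSO; gain or loss fitted against vehicle.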

Read-out in test [8]: flavin-containing dimethylaniline monooxygenases 3 (FMO3), FMO3 (gene 2328)
Put plainly: LTEA_HepaRG_FMO3: Life Technologies and Expression Analysis (LTEA) Assay for flavin-containing dimethylaniline monooxygenases 3 (FMO3) using HepaRG (AID 2283453).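 For AC50: differentiated human HepaRG liver cells in serum-free induction medium.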 As to conditions: mRNA level, 48 h; actives raise or lower the signal. The method in brief:
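Eight-point concentration-response in serum-free HepaRG cultures (top 100 uM, 0.5% DMSO, 48 h). Read-out: FMO3 mRNA level normalized to three endogenous control genes, fitted bidirectionally versus vehicle.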

Read-out in test [9]: Cytochrome P450 (CYP1A1), CYP1A1 (gene 1543)
Put plainly: LTEA_HepaRG_CYP1A1: Life Technologies and Expression Analysis (LTEA) Assay for Cytochrome P450 (CYP1A1) using HepaRG (AID 2283454). As to conditions: mRNA level, 48 h; actives raise or lower the signal. The method in brief:
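qRT-PCR read-out: CYP1A1 transcript normalized to three housekeeping genes, fitted bidirectionally against 0.5% DMSO vehicle baseline. Human HepaRG cells, 48 h chemical exposure, 8-point half-log series topping at 100 uM.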

Read-out in test [10]: CFLAR gene, CFLAR (gene 8837)
Description: LTEA_HepaRG_CFLAR: Life Technologies and Expression Analysis (LTEA) Assay for CFLAR gene using HepaRG (AID 2283455). As to conditions: mRNA level, 48 h; actives raise or lower the signal. The gist of the method: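 Transcript level by qRT-PCR (normalized to ACTB, GAPDH and POLR2A) after 48 h chemical exposure of HepaRG cells, top concentration 100 uM with half-log steps, 0.5% DMSO vehicle, duplicates; fitted bidirectionally against DMSO baseline.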

Read-out in test [11]: Forkhead box O1 (FOXO1), FOXO1 (gene 2308)
Description: LTEA_HepaRG_FOXO1: Life Technologies and Expression Analysis (LTEA) Assay for Forkhead box O1 (FOXO1) using HepaRG (AID 2283456). As to conditions: mRNA level, 48 h; actives raise or lower the signal. The method in brief:
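FOXO1 transcript quantified by qRT-PCR after 48 h chemical exposure (top 100 uM, half-log steps, 0.5% DMSO) of HepaRG cells, housekeeping-normalized (ACTB/GAPDH/POLR2A). Changes fitted in both directions relative to vehicle.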

Test [12] is described as follows: CEETOX_H295R_TESTO: CeeTox H295R High-throughput Steroidogenesis Assay for Testosterone (TESTO) (AID 2283457). As to conditions: actives raise or lower the signal. The method in brief:
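Readout: testosterone quantified by HPLC-MS/MS (C18, ESI positive) after MTBE liquid-liquid extraction of culture medium. Cells were H295R, 48 h chemical exposure per OECD 456 with modifications. Gain or loss of signal fitted relative to DMSO.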

Read-out in test [13]: growth arrest and DNA damage 45 (GADD45A), GADD45A (gene 1647)
Put plainly: LTEA_HepaRG_GADD45A: Life Technologies and Expression Analysis (LTEA) Assay for growth arrest and DNA damage 45 (GADD45A) using HepaRG (AID 2283458). The settings on record: mRNA level, 48 h; actives raise or lower the signal. The gist of the method:
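HepaRG, 48 h exposure, 8 conc. (top 100 uM, half-log steps), 0.5% DMSO vehicle, duplicates. Read-out: qRT-PCR mRNA level, housekeeping-normalized (ACTB/GAPDH/POLR2A). Curves fit bidirectionally vs DMSO baseline.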

Read-out in test [14]: Forkhead box O3 (FOXO3), FOXO3 (gene 2309)
Description: LTEA_HepaRG_FOXO3: Life Technologies and Expression Analysis (LTEA) Assay for Forkhead box O3 (FOXO3) using HepaRG (AID 2283459). As to conditions: mRNA level, 48 h; actives raise or lower the signal. The method in brief:
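FOXO3 transcript measured by qRT-PCR (normalized to ACTB, GAPDH, POLR2A) after 48 h exposure of HepaRG cells in serum-free induction medium. Duplicates, eight half-log concentrations up to 100 uM, 0.5% DMSO; gain or loss fitted against DMSO.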

Read-out in test [15]: ABC Transporter (ABCC3), ABCC3 (gene 8714)
Put plainly: LTEA_HepaRG_ABCC3: Life Technologies and Expression Analysis (LTEA) Assay for ABC Transporter (ABCC3) using HepaRG (AID 2283462). The settings on record: mRNA level, 48 h; actives raise or lower the signal. The gist of the method: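 qRT-PCR read-out of ABCC3 transcript, normalized to three housekeeping genes (ACTB, GAPDH, POLR2A), after 48 h chemical exposure of human HepaRG cells. Eight half-log concentrations, highest 100 uM, in 0.5% DMSO; gain or loss fitted relative to DMSO baseline.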

Read-out in test [16]: ABC Transporter (ABCB11), ABCB11 (gene 8647)
Put plainly: LTEA_HepaRG_ABCB11: Life Technologies and Expression Analysis (LTEA) Assay for ABC Transporter (ABCB11) using HepaRG (AID 2283463). The settings on record: mRNA level, 48 h; actives raise or lower the signal. The gist of the method:
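ABCB11 transcript levels quantified by TaqMan qRT-PCR against three housekeeping genes after 48 h chemical exposure of HepaRG cultures. Concentrations up to 100 uM in half-log steps, 0.5% DMSO vehicle; both induction and suppression scored.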

Read-out in test [17]: ABC Transporter (ABCC2), ABCC2 (gene 1244)
Description: LTEA_HepaRG_ABCC2: Life Technologies and Expression Analysis (LTEA) Assay for ABC Transporter (ABCC2) using HepaRG (AID 2283464). The settings on record: mRNA level, 48 h; actives raise or lower the signal. The gist of the method:
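qRT-PCR (TaqMan, Fluidigm array) read-out of ABCC2 mRNA, normalized to three housekeeping genes. Differentiated HepaRG cells were treated 48 h in serum-free induction medium with 8-point half-log series from 100 uM in 0.5% DMSO; curves fitted bidirectionally relative to DMSO.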

Read-out in test [18]: growth arrest and DNA damage 45 (GADD45B), GADD45B (gene 4616)
Description: LTEA_HepaRG_GADD45B: Life Technologies and Expression Analysis (LTEA) Assay for growth arrest and DNA damage 45 (GADD45B) using HepaRG (AID 2283461). As to conditions: mRNA level, 48 h; actives raise or lower the signal. The gist of the method: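 qRT-PCR read-out (Fluidigm TaqMan, housekeeping-normalized) of mRNA change in human HepaRG cells after 48 h chemical exposure; 8-point curve, top 100 uM, half-log steps, 0.5% DMSO vehicle; gain or loss fitted relative to DMSO baseline.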

A short description of test [19]: CEETOX_H295R_ESTRADIOL: CeeTox H295R High-throughput Steroidogenesis Assay for Estradiol (AID 2283440).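 Note: estradiol secreted into medium quantified by LC-MS/MS after dansyl derivatisation.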 As to conditions: actives raise or lower the signal. The method in brief: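 H295R, 48 h forskolin (10 uM) prestim → 48 h compound, 0.1% DMSO final. Estradiol in medium: MTBE extraction, dansyl chloride derivatization, LC-MS/MS. Fit bidirectional vs DMSO baseline; MTT viability in same wells.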

Sequence of Fatty acid synthase (Homo sapiens) (P49327 whole entry, looked up): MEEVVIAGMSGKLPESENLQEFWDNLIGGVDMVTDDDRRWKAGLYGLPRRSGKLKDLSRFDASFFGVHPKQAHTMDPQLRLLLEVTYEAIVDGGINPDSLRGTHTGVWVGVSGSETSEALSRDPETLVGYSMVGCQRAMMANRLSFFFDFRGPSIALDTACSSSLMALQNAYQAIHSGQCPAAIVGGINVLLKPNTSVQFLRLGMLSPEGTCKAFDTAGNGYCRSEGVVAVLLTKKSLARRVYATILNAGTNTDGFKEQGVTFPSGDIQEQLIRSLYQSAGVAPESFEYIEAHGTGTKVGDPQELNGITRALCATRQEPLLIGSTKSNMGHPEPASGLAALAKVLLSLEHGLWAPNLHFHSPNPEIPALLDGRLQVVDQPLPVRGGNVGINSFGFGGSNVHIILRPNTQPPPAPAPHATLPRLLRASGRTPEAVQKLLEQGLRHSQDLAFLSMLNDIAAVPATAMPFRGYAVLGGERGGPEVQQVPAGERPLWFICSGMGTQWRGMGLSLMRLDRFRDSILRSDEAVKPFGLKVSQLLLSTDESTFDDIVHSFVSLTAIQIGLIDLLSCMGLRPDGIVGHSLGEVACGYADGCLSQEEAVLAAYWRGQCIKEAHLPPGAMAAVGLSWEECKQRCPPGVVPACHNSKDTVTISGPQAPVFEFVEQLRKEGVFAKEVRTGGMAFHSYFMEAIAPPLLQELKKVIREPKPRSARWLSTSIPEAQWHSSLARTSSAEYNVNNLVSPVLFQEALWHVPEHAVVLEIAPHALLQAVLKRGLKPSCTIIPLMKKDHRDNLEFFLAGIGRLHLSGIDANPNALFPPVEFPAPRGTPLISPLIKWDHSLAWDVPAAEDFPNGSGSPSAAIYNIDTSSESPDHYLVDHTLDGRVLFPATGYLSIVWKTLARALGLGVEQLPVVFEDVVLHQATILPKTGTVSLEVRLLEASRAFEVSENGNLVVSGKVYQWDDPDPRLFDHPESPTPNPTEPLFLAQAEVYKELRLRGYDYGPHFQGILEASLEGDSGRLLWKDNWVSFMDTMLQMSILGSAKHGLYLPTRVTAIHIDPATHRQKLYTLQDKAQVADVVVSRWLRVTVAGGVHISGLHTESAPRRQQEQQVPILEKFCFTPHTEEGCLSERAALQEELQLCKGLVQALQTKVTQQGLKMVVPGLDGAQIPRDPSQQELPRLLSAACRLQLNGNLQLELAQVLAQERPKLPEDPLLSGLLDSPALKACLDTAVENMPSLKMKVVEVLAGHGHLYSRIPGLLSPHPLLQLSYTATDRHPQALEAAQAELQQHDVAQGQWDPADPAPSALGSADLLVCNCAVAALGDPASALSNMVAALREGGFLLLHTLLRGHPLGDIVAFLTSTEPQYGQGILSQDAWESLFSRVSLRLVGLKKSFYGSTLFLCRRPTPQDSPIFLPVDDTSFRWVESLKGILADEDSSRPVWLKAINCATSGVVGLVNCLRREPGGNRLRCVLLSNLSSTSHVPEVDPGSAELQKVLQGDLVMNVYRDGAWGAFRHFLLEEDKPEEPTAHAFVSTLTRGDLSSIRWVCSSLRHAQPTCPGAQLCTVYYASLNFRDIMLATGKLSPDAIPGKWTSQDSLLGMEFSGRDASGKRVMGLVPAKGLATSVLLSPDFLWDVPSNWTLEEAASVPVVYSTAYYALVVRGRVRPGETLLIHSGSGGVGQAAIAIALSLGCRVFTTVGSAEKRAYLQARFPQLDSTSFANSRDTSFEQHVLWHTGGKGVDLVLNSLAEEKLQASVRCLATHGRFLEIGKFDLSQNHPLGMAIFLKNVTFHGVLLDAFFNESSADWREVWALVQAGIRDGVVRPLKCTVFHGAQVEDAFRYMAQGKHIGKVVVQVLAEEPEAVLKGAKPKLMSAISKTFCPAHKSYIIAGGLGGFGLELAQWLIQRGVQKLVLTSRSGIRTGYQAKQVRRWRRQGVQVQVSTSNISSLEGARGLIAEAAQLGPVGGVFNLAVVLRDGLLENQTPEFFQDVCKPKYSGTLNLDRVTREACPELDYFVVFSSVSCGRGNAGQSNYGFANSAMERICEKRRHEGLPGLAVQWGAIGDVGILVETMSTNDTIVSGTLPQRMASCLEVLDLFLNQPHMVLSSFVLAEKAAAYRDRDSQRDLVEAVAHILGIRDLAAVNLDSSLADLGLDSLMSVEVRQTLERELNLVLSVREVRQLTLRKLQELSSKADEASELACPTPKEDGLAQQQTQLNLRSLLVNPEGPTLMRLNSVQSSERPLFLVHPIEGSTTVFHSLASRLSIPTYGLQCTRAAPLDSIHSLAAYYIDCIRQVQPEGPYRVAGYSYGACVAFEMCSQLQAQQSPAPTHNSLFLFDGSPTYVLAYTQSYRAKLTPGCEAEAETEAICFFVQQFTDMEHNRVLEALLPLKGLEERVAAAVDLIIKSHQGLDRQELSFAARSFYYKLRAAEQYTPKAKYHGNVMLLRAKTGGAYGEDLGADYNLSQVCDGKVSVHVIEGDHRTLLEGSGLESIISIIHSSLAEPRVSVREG

With `CCON=C(CC)C1=C(O)CC(c2c(C)cc(C)cc2C)CC1=O` (stereo unspecified), the compound was called inactive in test [1], in [2], in [4], in test [5], in test [6] and in test [7]. The result in test [8], in test [9], in [10], in test [11], in test [12] and in test [13] was inactive. Further, the compound was classed as inactive in [14], in test [15] and in test [16]. In addition, the AC50 in test [3] and in test [17] was 50 µM (active) each time.
As to `CON(C)C(=O)Nc1ccc(Cl)c(Cl)c1`, the compound was called inactive in test [1], in test [2], in [4], in test [7], in [10] and in [11]. In addition, the compound was called inactive in test [13], in [18] and in [15]. Further, the half-maximal activity concentration (AC50) in [3] is 4.86 µM (active); in test [5], 85.8 µM (active); in test [6], 26.6 µM (active); in test [8] it was 50 µM (active); in test [9], 72.7 µM (active); in test [14], 13.4 µM (active). In addition, the results for the AC50 in test [16] and in test [17] were 43.1 µM (active) and 85 µM (active), respectively.
`CCNc1nc(Cl)nc(NCC)n1`: the call in test [19], in test [1], in [2], in test [3], in [4] and in [5] was inactive. Moreover, the compound was called inactive in test [6], in test [7], in [8], in test [10], in [11] and in test [13]. Besides, the compound was called inactive in [14], in [15], in test [16] and in test [17]. Also, the AC50 in test [9] is 21.4 µM (active).
